Data reported in PubChem BioAssay (EPA / NIEHS).
The source made the active and inactive calls. How the source made its calls: active means hit-call score of the fitted dose curve at least 0.9, where 1 is the maximum; inactive means score below 0.9.

Assays:
Conditions in all cases: mRNA level, 48 h; actives raise or lower the signal
[1] = read-out: Tumor necrosis factor receptor superfamily member 6 (Homo sapiens) (UniProt P25445); assay: LTEA_HepaRG_FAS: Life Technologies and Expression Analysis (LTEA) Assay for Fas cell surface death receptor (FAS) using HepaRG (AID 2283447)
In short: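 Differentiated human HepaRG cells, pre-cultured 48 h, were exposed in duplicate for 48 h to 8-point half-log concentrations (top 100 uM, 0.5% DMSO) in serum-free induction medium; FAS mRNA measured by qRT-PCR, normalized to ACTB/GAPDH/POLR2A, bidirectional fit versus DMSO.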

[2] = read-out: Fatty acid synthase (Homo sapiens) (UniProt P49327); assay: LTEA_HepaRG_FASN: Life Technologies and Expression Analysis (LTEA) Assay for Fatty Acid Synthase (FASN) using HepaRG (AID 2283448)
In short: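 HepaRG, 48 h exposure, 8-pt half-log series top 100 uM, 0.5% DMSO vehicle, duplicates. Readout: FASN transcript by Fluidigm qRT-PCR; housekeeping-normalized; bidirectional curve fit vs DMSO baseline.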

[3] = read-out: Cyclin D2 (CCND2), CCND2 (gene 894); assay: LTEA_HepaRG_CCND2: Life Technologies and Expression Analysis (LTEA) Assay for Cyclin D2 (CCND2) using HepaRG (AID 2283449);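 further: CCND2 transcript measured by TaqMan qRT-PCR and normalised to three housekeeping genes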
In short: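 In this HepaRG study, an eight-point concentration series (max 100 uM, 0.5% DMSO) is applied for 48 h. CCND2 mRNA change is derived by qRT-PCR normalised to ACTB, GAPDH and POLR2A.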

[4] = read-out: Cyclin Dependent Kinase Inhibitor 1A (CDKN1A), CDKN1A (gene 1026); assay: LTEA_HepaRG_CDKN1A: Life Technologies and Expression Analysis (LTEA) Assay for Cyclin Dependent Kinase Inhibitor 1A (CDKN1A) using HepaRG (AID 2283450)
In short: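 Read-out is CDKN1A mRNA by TaqMan qRT-PCR, normalized to three housekeeping genes and fitted in both directions against the DMSO baseline. Human HepaRG cells were treated 48 h with test chemicals up to 100 uM in half-log steps, 0.5% DMSO.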

[5] = read-out: Cyclin D1 (CCND1), CCND1 (gene 595); assay: LTEA_HepaRG_CCND1: Life Technologies and Expression Analysis (LTEA) Assay for Cyclin D1 (CCND1) using HepaRG (AID 2283451);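 on AC50: TaqMan qRT-PCR transcript level normalised to ACTB GAPDH and POLR2A housekeeping genes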
In short: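 HepaRG plated 48 h, medium switched to serum-free induction medium, chemicals added in duplicate (top 100 uM, half-log steps, 0.5% DMSO) for 48 h, cells lysed, RNA measured by TaqMan qRT-PCR.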

[6] = read-out: catalase (CAT), CAT (gene 847); assay: LTEA_HepaRG_CAT: Life Technologies and Expression Analysis (LTEA) Assay for catalase (CAT) using HepaRG (AID 2283452);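 on AC50: TaqMan qRT-PCR signal normalized to ACTB GAPDH and POLR2A housekeeping genes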
In short: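 Differentiated HepaRG cells in serum-free induction medium were dosed 48 h in duplicate, eight half-log concentrations from 100 uM in 0.5% DMSO. Transcript measured by TaqMan qRT-PCR, normalised to ACTB/GAPDH/POLR2A, fitted bidirectionally against DMSO.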

[7] = read-out: flavin-containing dimethylaniline monooxygenases 3 (FMO3), FMO3 (gene 2328); assay: LTEA_HepaRG_FMO3: Life Technologies and Expression Analysis (LTEA) Assay for flavin-containing dimethylaniline monooxygenases 3 (FMO3) using HepaRG (AID 2283453);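 on AC50: FMO3 transcript by TaqMan qRT-PCR normalized to ACTB GAPDH and POLR2A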
In short: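 Eight-point concentration-response in serum-free HepaRG cultures (top 100 uM, 0.5% DMSO, 48 h). Read-out: FMO3 mRNA level normalized to three endogenous control genes, fitted bidirectionally versus vehicle.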

[8] = read-out: Cytochrome P450 (CYP1A1), CYP1A1 (gene 1543); assay: LTEA_HepaRG_CYP1A1: Life Technologies and Expression Analysis (LTEA) Assay for Cytochrome P450 (CYP1A1) using HepaRG (AID 2283454)
In short: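 HepaRG, 48 h post-plating switched to serum-free induction medium; 8-pt conc-response (top 100 uM, half-log, 0.5% DMSO), duplicates, 48 h. Lysis in RLT, TaqMan qRT-PCR for CYP1A1; gain or loss vs DMSO.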

[9] = read-out: CFLAR gene, CFLAR (gene 8837); assay: LTEA_HepaRG_CFLAR: Life Technologies and Expression Analysis (LTEA) Assay for CFLAR gene using HepaRG (AID 2283455)
In short: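 Gain- or loss-of-signal changes in CFLAR transcript were fitted bidirectionally relative to 0.5% DMSO. Cells (HepaRG, duplicate wells) were dosed for 48 h across eight half-log concentrations topping at 100 uM; quantitation by TaqMan qRT-PCR.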

[10] = read-out: Forkhead box O1 (FOXO1), FOXO1 (gene 2308); assay: LTEA_HepaRG_FOXO1: Life Technologies and Expression Analysis (LTEA) Assay for Forkhead box O1 (FOXO1) using HepaRG (AID 2283456)
In short: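 Using one lot of HepaRG hepatic cells kept in 0.5% DMSO, the team applied test chemicals in duplicate, half-log dilutions from 100 uM, for 48 h. Expression, normalised to ACTB/GAPDH/POLR2A, was compared with vehicle in either direction.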

[11] = read-out: growth arrest and DNA damage 45 (GADD45A), GADD45A (gene 1647); assay: LTEA_HepaRG_GADD45A: Life Technologies and Expression Analysis (LTEA) Assay for growth arrest and DNA damage 45 (GADD45A) using HepaRG (AID 2283458)
In short: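 HepaRG, 48 h exposure, 8 conc. (top 100 uM, half-log steps), 0.5% DMSO vehicle, duplicates. Read-out: qRT-PCR mRNA level, housekeeping-normalized (ACTB/GAPDH/POLR2A). Curves fit bidirectionally vs DMSO baseline.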

[12] = read-out: Forkhead box O3 (FOXO3), FOXO3 (gene 2309); assay: LTEA_HepaRG_FOXO3: Life Technologies and Expression Analysis (LTEA) Assay for Forkhead box O3 (FOXO3) using HepaRG (AID 2283459)
In short: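 Gene-expression endpoint: FOXO3 transcript level by qRT-PCR in HepaRG cultures treated 48 h with chemicals up to 100 uM (half-log, 0.5% DMSO vehicle).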

[13] = read-out: ABC Transporter (ABCB1), ABCB1 (gene 5243); assay: LTEA_HepaRG_ABCB1: Life Technologies and Expression Analysis (LTEA) Assay for ABC Transporter (ABCB1) using HepaRG (AID 2283460)
In short: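 Human liver HepaRG line treated 48 h with up to 100 uM compound (eight half-log points, 0.5% DMSO); ABCB1 mRNA change fitted bidirectionally against DMSO controls.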

[14] = read-out: growth arrest and DNA damage 45 (GADD45B), GADD45B (gene 4616); assay: LTEA_HepaRG_GADD45B: Life Technologies and Expression Analysis (LTEA) Assay for growth arrest and DNA damage 45 (GADD45B) using HepaRG (AID 2283461)
In short: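 HepaRG, ~100,000 cells/well, 48 h plating; serum-free induction medium; cpd 100 uM top, half-log x8, 0.5% DMSO, duplicate, 48 h; lysis in RLT, RNA isolation, qRT-PCR; norm ACTB/GAPDH/POLR2A; bidirectional fit vs DMSO.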

[15] = read-out: ABC Transporter (ABCC3), ABCC3 (gene 8714); assay: LTEA_HepaRG_ABCC3: Life Technologies and Expression Analysis (LTEA) Assay for ABC Transporter (ABCC3) using HepaRG (AID 2283462)
In short: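 Human HepaRG, 48 h dosing, 8-pt half-log series from 100 uM, 0.5% DMSO vehicle, duplicates. ABCC3 mRNA by TaqMan qRT-PCR, housekeeping-normalized; bidirectional curve fit vs DMSO.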

[16] = read-out: ABC Transporter (ABCB11), ABCB11 (gene 8647); assay: LTEA_HepaRG_ABCB11: Life Technologies and Expression Analysis (LTEA) Assay for ABC Transporter (ABCB11) using HepaRG (AID 2283463)
In short: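 Using HepaRG cultures held in 0.5% DMSO, chemicals were tested at half-log dilutions from 100 uM for 48 h. Induction or suppression of ABCB11 mRNA, normalized to ACTB, GAPDH and POLR2A, was fitted bidirectionally against vehicle.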

[17] = read-out: ABC Transporter (ABCC2), ABCC2 (gene 1244); assay: LTEA_HepaRG_ABCC2: Life Technologies and Expression Analysis (LTEA) Assay for ABC Transporter (ABCC2) using HepaRG (AID 2283464)
In short: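 HepaRG, 48 h post-plating; serum-free induction medium; cpd 8-pt, 100 uM top, half-log, 0.5% DMSO, duplicate, 48 h. Readout: ABCC2 mRNA by qRT-PCR, norm. ACTB/GAPDH/POLR2A. Bidirectional fit vs DMSO baseline.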

[18] = read-out: Broad substrate specificity ATP-binding cassette transporter ABCG2 (Homo sapiens) (UniProt Q9UNQ0); assay: LTEA_HepaRG_ABCG2: Life Technologies and Expression Analysis (LTEA) Assay for ABC Transporter (ABCG2) using HepaRG (AID 2283465)
In short: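 Gene expression of ABCG2 in HepaRG liver cells is quantified by qRT-PCR following 48 h exposure across an eight-point series topping at 100 uM. Values come from bidirectional fitting relative to DMSO vehicle.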

[19] = read-out: ATP-citrate lyase (ACLY), ACLY (gene 47); assay: LTEA_HepaRG_ACLY: Life Technologies and Expression Analysis (LTEA) Assay for ATP-citrate lyase (ACLY) using HepaRG (AID 2283466)
In short: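 ACLY expression changes in human HepaRG liver cells are quantified by qRT-PCR after 48 h exposure to test chemicals (maximum 100 uM, half-log steps). Values are fitted in both directions relative to 0.5% DMSO vehicle.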

Measured: AC50

Sequence of Fatty acid synthase (Homo sapiens) (P49327 whole entry, looked up): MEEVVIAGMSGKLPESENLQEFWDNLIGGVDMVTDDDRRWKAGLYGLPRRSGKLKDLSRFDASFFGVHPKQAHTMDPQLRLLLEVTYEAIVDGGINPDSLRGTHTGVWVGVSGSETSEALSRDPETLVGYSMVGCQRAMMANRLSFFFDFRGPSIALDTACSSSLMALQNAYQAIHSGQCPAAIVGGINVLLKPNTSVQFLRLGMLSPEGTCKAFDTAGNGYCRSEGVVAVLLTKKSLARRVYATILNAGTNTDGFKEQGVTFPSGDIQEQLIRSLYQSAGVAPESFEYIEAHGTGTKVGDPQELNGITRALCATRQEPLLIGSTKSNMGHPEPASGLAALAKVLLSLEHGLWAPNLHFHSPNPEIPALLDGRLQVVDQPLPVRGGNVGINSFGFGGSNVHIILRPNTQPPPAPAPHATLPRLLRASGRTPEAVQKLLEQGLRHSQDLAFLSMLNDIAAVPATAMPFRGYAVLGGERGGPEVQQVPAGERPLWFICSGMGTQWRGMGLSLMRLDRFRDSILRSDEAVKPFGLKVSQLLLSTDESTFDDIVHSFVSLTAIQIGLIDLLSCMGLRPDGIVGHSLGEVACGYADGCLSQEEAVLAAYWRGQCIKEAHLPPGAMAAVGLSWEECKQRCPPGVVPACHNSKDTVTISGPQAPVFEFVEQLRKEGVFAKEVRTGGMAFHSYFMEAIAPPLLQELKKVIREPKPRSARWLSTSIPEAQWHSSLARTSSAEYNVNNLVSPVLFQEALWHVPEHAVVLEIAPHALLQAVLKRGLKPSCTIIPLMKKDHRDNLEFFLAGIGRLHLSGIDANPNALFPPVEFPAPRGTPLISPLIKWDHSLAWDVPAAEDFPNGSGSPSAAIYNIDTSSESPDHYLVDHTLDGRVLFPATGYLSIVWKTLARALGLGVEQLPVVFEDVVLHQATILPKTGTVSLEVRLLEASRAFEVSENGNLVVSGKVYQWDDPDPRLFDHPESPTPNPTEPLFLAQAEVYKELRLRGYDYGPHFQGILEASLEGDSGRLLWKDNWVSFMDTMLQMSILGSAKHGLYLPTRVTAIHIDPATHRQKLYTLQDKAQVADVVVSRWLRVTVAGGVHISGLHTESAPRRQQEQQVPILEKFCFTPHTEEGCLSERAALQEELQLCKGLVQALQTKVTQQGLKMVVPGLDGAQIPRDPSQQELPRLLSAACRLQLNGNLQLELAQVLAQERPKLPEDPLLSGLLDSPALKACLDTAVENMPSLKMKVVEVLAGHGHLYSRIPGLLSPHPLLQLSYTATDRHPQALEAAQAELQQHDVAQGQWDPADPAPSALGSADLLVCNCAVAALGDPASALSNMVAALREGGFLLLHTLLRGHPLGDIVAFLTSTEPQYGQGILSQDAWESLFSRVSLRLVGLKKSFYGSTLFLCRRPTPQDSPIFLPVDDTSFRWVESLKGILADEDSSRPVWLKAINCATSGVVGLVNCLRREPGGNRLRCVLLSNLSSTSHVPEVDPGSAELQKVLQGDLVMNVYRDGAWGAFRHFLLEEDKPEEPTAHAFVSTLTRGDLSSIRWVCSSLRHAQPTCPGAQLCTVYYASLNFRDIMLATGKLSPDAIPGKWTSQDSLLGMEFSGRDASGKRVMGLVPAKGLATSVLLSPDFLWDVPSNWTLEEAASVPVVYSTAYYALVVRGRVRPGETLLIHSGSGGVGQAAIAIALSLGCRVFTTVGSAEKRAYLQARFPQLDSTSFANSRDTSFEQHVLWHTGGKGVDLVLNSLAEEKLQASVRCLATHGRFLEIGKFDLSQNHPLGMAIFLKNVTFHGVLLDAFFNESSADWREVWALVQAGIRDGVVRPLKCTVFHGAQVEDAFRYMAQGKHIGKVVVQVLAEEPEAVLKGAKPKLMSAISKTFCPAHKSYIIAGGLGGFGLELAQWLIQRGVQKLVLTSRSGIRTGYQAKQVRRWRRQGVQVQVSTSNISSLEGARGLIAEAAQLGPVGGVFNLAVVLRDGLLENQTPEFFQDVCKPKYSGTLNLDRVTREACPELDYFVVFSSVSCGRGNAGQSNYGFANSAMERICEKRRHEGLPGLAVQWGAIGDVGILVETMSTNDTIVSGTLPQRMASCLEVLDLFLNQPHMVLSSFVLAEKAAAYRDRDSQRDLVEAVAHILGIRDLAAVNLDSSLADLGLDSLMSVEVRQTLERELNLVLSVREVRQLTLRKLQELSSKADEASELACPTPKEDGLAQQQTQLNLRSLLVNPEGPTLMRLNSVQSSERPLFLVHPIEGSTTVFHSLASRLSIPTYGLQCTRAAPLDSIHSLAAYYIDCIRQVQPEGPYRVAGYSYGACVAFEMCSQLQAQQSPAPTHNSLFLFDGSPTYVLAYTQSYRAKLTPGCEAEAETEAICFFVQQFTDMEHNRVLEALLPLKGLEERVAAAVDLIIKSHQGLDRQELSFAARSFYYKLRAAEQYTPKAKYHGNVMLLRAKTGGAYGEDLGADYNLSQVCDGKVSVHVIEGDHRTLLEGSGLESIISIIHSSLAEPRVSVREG
Sequence of Broad substrate specificity ATP-binding cassette transporter ABCG2 (Homo sapiens) (Q9UNQ0 whole entry, looked up): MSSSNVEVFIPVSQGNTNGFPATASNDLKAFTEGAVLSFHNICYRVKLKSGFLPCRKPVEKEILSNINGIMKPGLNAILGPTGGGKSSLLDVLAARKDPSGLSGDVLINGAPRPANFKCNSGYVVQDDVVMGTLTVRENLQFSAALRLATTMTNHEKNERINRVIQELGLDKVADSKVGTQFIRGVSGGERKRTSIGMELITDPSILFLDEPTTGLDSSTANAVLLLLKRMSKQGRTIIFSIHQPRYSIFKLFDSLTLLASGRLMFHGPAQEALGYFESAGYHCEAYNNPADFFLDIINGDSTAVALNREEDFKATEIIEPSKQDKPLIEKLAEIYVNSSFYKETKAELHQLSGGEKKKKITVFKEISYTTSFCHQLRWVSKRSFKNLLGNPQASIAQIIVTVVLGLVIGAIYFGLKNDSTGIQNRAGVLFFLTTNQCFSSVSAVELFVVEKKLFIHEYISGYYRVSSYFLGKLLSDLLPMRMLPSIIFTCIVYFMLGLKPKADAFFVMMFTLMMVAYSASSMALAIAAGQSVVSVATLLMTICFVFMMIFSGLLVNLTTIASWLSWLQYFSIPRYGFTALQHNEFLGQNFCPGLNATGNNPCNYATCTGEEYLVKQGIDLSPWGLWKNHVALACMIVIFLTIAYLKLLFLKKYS

CC(=NC#N)N(C)Cc1ccc(Cl)nc1
active: [8] 50 µM
inactive: all other assays above

CNc1cnn(-c2cccc(C(F)(F)F)c2)c(=O)c1Cl
active: [2] 18 µM | [7] 38.8 µM | [8] 3.99 µM | [12] 31.1 µM | [13] 74.9 µM | [14] 50 µM | [16] 20.1 µM | [18] 17.4 µM
inactive: all other assays above

CON=C(C(=O)OC)c1ccccc1CON=C(C)c1cccc(C(F)(F)F)c1
active: [8] 50 µM | [16] 85.5 µM
inactive: all other assays above

CC1=NNC(=O)N(/N=C/c2cccnc2)C1
active: [2] 13.4 µM | [8] 27.5 µM
not listed: [14]
inactive: all other assays above

CN(C)C(=O)Nc1cccc(C(F)(F)F)c1
active: [8] 24.7 µM | [11] 79.2 µM
not listed: [14]
inactive: all other assays above

CC(Oc1cccc(Cl)c1)C(=O)O (centres undefined)
active: [17] 20.2 µM | [18] 5.79 µM
not listed: [3]
inactive: all other assays above

CCOP(=S)(Oc1cnc(C(C)(C)C)nc1)OC(C)C (centres undefined)
active: [2] 82.4 µM | [5] 50 µM | [6] 5.63 µM | [7] 4.99 µM | [8] 35 µM | [13] 19.4 µM | [16] 1.84 µM | [19] 85.6 µM
not listed: [14]
inactive: all other assays above
